Measurements reported in PubChem BioAssay (NCATS).
Inconclusive results are not listed. Calls of active or inactive are those of the source. The call rests on the fitted dose curve; in most records, active means well fitted curve in the direction sought with a large enough effect; inconclusive means small, poorly fitted or top-dose-only effect, or another doubt; inactive means no such curve, though single readings can be large; an effect the other way counts as inactive or inconclusive.

Experiments:
[1] = P-glycoprotein substrates identified in KB-8-5-11 adenocarcinoma cell line, qHTS therapeutic library screen (AID 1346987); further: nearly all actives have a fitted effect of over 65% in size; further: potency means the concentration at half of the fitted maximal effect
In short: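 Human cervical adenocarcinoma KB-8-5-11 cells, selected in colchicine to over-express P-gp and assayed without it, were exposed for 72 h to titrated compounds. An ATP-based luminescent viability signal gave AC50.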

[2] = system: Zika virus NS2B-NS3 protease (linked construct); experiment: Primary screen NINDS Rhodamine qHTS for Zika virus inhibitors (AID 1347160); further: nearly all actives have a fitted effect of over 55% in size; on activity change, negative = inhibition: on the % scale 0 is the no-effect control and ±100 the full control effect
In short: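 Single-chain NS2B-NS3 protease, 25 nM, pH 8.0; compounds preincubated 15 min. Activity: Rhodamine110 release from 1.5 microM substrate over 15 min, room temperature, data fitted to 4-parameter Hill.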

[3] = molecular target: Calcium and integrin-binding protein 1 (Homo sapiens) (UniProt Q99828); experiment: Primary qHTS for Identification of Calcium Integrin Binding Protein 1 (CIB1) Competitor (AID 1508620); further: potency means the concentration at half of the fitted maximal effect;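 on activity change, negative = inhibition: GST tagged CIB1 binding a fluorescein labelled alphaIIb integrin peptide tracer; top concentration of the series differs between compounds; on the % scale 0 is the no-effect control and ±100 the full control effect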
Calcium and integrin-binding protein 1 (Homo sapiens), sequence (Q99828 whole entry, looked up): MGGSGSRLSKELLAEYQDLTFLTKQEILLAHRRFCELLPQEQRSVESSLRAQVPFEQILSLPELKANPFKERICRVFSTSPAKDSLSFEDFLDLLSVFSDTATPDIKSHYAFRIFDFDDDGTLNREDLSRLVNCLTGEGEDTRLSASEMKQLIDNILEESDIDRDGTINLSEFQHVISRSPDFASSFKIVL
In short: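 Fluorescence polarization competition: CIB1-GST (1 uM final) preincubated with compound 15 min at room temperature, then FITC-labeled alphaIIb peptide (100 nM final) added for another 15 min. Polarization read at Ex 480/Em 540.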

[4] = Primary qHTS for inhibitors of nuclear receptor binding SET domain protein 2 (NSD2) in an isogenic RCH-ACV NSD2 p.E1099K mutant (9B) (AID 1645876); further: nearly all actives have a fitted effect of over 70% in size; further: potency means the concentration at half of the fitted maximal effect
[5] = molecular target: Luciferin 4-monooxygenase (Photinus pyralis) (UniProt P08659); experiment: Primary firefly luciferase (FLuc) qHTS assay for identification of artifact compounds. (AID 1845220); conditions: outcome: dose series up to 54.1 µM unless noted; further: nearly all actives have a fitted effect of over 60% in size;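 on activity change, negative = inhibition: plate controls were DMSO vehicle for no effect and no enzyme for full effect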
In short: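 In this counter-screen for luciferase artifacts, test compounds met substrate (10 uM each luciferin and ATP) before 10 nM enzyme started the reaction. Light output was measured 5 min later.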

[6] = system: Nanoluciferase (engineered Oplophorus gracilirostris luciferase); experiment: Primary Nanoluciferase (NLuc) qHTS assay for identification of artifact compounds. (AID 1845222);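 further: NLuc secreted into diluted conditioned medium of S16 cells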
In short: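 Using secreted nanoluciferase in S16 culture medium (0.22 um filtered, 1:55 dilution), compounds were preincubated 15 min at RT. Signal was generated with Nano-Glo reagent (1:100) over 5 min.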

[7] = Primary redox qHTS assay for identification of artifact compounds. (AID 1845223);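 further: 0% = DMSO and 100% = reference compound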
In short: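 Redox-cycling detection via DTT (250 uM final) oxidation coupled to Amplex Red (25 uM)/HRP (250 mU/mL) in HBSS. 15 min preincubation plus 30 min after DTT, room temperature. Ex/Em 525/598 nm; 4-parameter Hill fit against DMSO and 10 uM DA3003.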

CRL-7250 = normal cell line; experiment: Cytotoxic Profiling of Annotated Libraries Using Quantitative High-Throughput Screening (AID 1296008); conditions: Five cell lines viability, CellTiter-Glo ATP luminescence, 48-72 h; max response: stronger effect = lower value; further: nearly all actives have a fitted effect of over 60% in size; further: potency means the concentration at half of the fitted maximal effect; on max response: on the % scale 0 is the no-effect control and ±100 the full control effect
In short: (§1)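 Compounds were pin-transferred onto cells and incubated 48 or 72 hr at 37 degree Celsius, 95% humidity. CellTiter-Glo was added, plates sat 10 min at room temperature, then ATP-coupled luminescence was imaged as the viability read-out.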

HEK293 = experiment: as above; conditions: Five cell lines viability, CellTiter-Glo ATP luminescence, 48-72 h; max response: stronger effect = lower value
In short: as §1

HaCat = experiment: as above; conditions: Five cell lines viability, CellTiter-Glo ATP luminescence, 48-72 h; max response: stronger effect = lower value
In short: as §1

NIH3T3 = experiment: as above; conditions: Five cell lines viability, CellTiter-Glo ATP luminescence, 48-72 h; max response: stronger effect = lower value
In short: as §1

C33A = experiment: Primary qHTS to identify gynecologic anti-cancer compounds using libraries of approved drugs and bioactive compounds (AID 1345084); conditions: Gynecologic cancer cell panel viability, ATPlite luminescence, 48 h; series mostly up to 57.5 µM; further: nearly all actives have a fitted effect of over 55% in size; further: potency means the concentration at half of the fitted maximal effect
In short: (§2)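 Cells, 1,000 per well, were allowed to settle for 16 h at 37 C before compound addition. Five concentrations were tested for 48 h, and viability was read by ATPlite luminescence after 15 min at room temperature.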

CASKI = experiment: as above; conditions: Gynecologic cancer cell panel viability, ATPlite luminescence, 48 h; series mostly up to 57.5 µM
In short: as §2

Es-2 = experiment: as above; conditions: Gynecologic cancer cell panel viability, ATPlite luminescence, 48 h; series mostly up to 57.5 µM
In short: as §2

Hek293T = experiment: as above; conditions: Gynecologic cancer cell panel viability, ATPlite luminescence, 48 h, control line for the selectivity index; series mostly up to 57.5 µM
In short: as §2

OV90 = experiment: as above; conditions: Gynecologic cancer cell panel viability, ATPlite luminescence, 48 h; series mostly up to 57.5 µM
In short: as §2

PA-1 = experiment: as above; conditions: Gynecologic cancer cell panel viability, ATPlite luminescence, 48 h; series mostly up to 57.5 µM
In short: as §2

Tov-21-G = experiment: as above; conditions: Gynecologic cancer cell panel viability, ATPlite luminescence, 48 h; series mostly up to 57.5 µM
In short: as §2

Tov112D = experiment: as above; conditions: Gynecologic cancer cell panel viability, ATPlite luminescence, 48 h; series mostly up to 57.5 µM
In short: as §2

[8] = molecular target: Phospholipid hydroperoxide glutathione peroxidase GPX4 (Homo sapiens) (UniProt P36969); experiment: Primary qHTS Assay for Inhibitors of Recombinant Selenoprotein Glutathione Peroxidase 4 (GPX4) (AID 1845192); further: nearly all actives have a fitted effect of over 65% in size; on activity change, negative = inhibition: on the % scale 0 is the no-effect control and ±100 the full control effect
Phospholipid hydroperoxide glutathione peroxidase GPX4 (Homo sapiens), sequence (P36969 whole entry, looked up): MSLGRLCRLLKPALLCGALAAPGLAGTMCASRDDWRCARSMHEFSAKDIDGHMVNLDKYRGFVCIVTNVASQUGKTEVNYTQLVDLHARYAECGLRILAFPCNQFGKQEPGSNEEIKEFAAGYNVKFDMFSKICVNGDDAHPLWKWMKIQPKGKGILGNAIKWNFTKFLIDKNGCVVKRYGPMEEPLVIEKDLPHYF
In short: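 qHTS, GR-coupled: GPX4 200 nM + cpd 30 min RT → GSH 1 mM, NADPH 0.5 mM, GR 100 nM → CHP 0.5 mM start; fluor 340/450 at t0 and t15 min; no-enzyme wells as control.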

CC(C)(C)[C@]1(O)C[C@@H]2OC(=O)C[C@@]23C(=O)O[C@@H]2OC(=O)[C@@H](O)[C@]213
inactive: Potency [1] | Potency [2] | Potency [3] | Potency [4] | outcome [5] | Potency [6] | Potency [7] | max response (CRL-7250) 1.12% | max response (HEK293) 1.81% | max response (HaCat) -5.58% | max response (NIH3T3) 3.76% | Potency (C33A) | Potency (CASKI) | Potency (Es-2) | Potency (Hek293T) | Potency (OV90) | Potency (PA-1) | Potency (Tov-21-G) | Potency (Tov112D)

CCC(C)/C=C(C)/C=C/C1=CC2=C(Cl)C(=O)C(C)(OC(C)=O)C(=O)C2=CO1 (stereo not given)
inactive: Potency [1] | Potency [3] | Potency [4] | Potency [8] | outcome [5] | Potency [6] | max response (CRL-7250) -20% | max response (HEK293) -69.1% | max response (HaCat) -66.3% | max response (NIH3T3) -56.4% | Potency (C33A) | Potency (CASKI) | Potency (Es-2) | Potency (Hek293T) | Potency (OV90) | Potency (PA-1) | Potency (Tov-21-G) | Potency (Tov112D)

CNC(=O)c1cc(C#N)cc(C)c1NC(=O)c1cc(Br)nn1-c1ncccc1Cl
inactive: Potency [2] | Potency [3] | Potency [4] | Potency [8] | outcome [5] | Potency [6] | Potency [7] | max response (CRL-7250) 0.534% | max response (HaCat) -17.6% | max response (NIH3T3) -18.9% | Potency (C33A) | Potency (CASKI) | Potency (Es-2) | Potency (Hek293T) | Potency (OV90) | Potency (PA-1) | Potency (Tov-21-G) | Potency (Tov112D)
active: Potency (HEK293) 13000 nM

CC(=O)OC[C@]12C[C@H](OC(=O)CC(C)C)C(C)=C[C@H]1O[C@@H]1[C@H](O)[C@@H](O)[C@@]2(C)[C@]12CO2
inactive: Potency [2] | Potency [3] | Potency [8] | outcome [5] | Potency [6] | Potency [7]
active: Potency [1] 112 nM | Potency [4] 25.2 nM | Potency (CRL-7250) 142 nM | Potency (HEK293) 25.2 nM | Potency (HaCat) 252 nM | Potency (NIH3T3) 100 nM | Potency (CASKI) 224 nM | Potency (Es-2) 178 nM | Potency (Hek293T) 79.4 nM | Potency (Tov-21-G) 355 nM | Potency (Tov112D) 316 nM

CC(=O)O[C@@H]1[C@@H](O)[C@H]2O[C@@H]3C=C(C)[C@@H](O)C[C@]3(CO)[C@]1(C)[C@]21CO1
active: Potency [1] 904 nM | Potency [4] 450 nM | Potency (CRL-7250) 1010 nM | Potency (HEK293) 321 nM | Potency (HaCat) 3600 nM | Potency (NIH3T3) 904 nM | Potency (C33A) 3550 nM | Potency (CASKI) 3980 nM | Potency (Es-2) 2000 nM | Potency (OV90) 1410 nM | Potency (Tov-21-G) 4470 nM
inactive: Potency [2] | Potency [3] | Potency [8] | outcome [5] | Potency [6] | Potency [7]

C=C1[C@@H](C)[C@H]2[C@H](Cc3ccccc3)NC(=O)[C@]23OC(=O)/C=C/C(=O)CCC[C@@H](C)C/C=C/[C@H]3[C@@H]1O
inactive: Potency [2] | Potency [8] | outcome [5] | Potency [6]
active: Potency [1] 5800 nM | Potency [3] 20000 nM | Potency [4] 1450 nM | Potency (CRL-7250) 1640 nM | Potency (HEK293) 1840 nM | Potency (HaCat) 20600 nM | Potency (NIH3T3) 1160 nM | Potency (CASKI) 15800 nM | Potency (Es-2) 14100 nM | Potency (Hek293T) 15800 nM | Potency (PA-1) 20000 nM | Potency (Tov-21-G) 15800 nM | Potency (Tov112D) 15800 nM

COc1ccc2c3c([nH]c2c1)C(C=C(C)C)N1C(=O)C2CCCN2C(=O)C1C3 (stereo not given)
inactive: Potency [1] | Potency [2] | Potency [3] | Potency [8] | outcome [5] | Potency [6] | Potency [7] | max response (CRL-7250) -26.7% | max response (HEK293) -10.4% | max response (HaCat) -17.6% | max response (NIH3T3) -20.2% | Potency (C33A) | Potency (CASKI) | Potency (Es-2) | Potency (Hek293T) | Potency (OV90) | Potency (PA-1) | Potency (Tov-21-G) | Potency (Tov112D)

CC[C@H](C)[C@H](NC(=O)[C@H]1CCCCN1C)C(=O)N(COC(=O)CC(C)C)[C@H](C[C@@H](OC(C)=O)c1nc(C(=O)N[C@@H](Cc2ccc(O)cc2)C[C@H](C)C(=O)O)cs1)C(C)C
inactive: outcome [2] inactive [at 1.3 µM] | activity change, negative = inhibition [3] 1.44% [at 2.24 µM] | activity change, negative = inhibition [5] -4.53% [at 1.03 µM] | activity, negative = inhibition [6] 2.85% [at 1.03 µM] | redox activity (% of DA3003) [7] -0.209% [at 1.02 µM] | max response (HaCat) -10.6%
active: Potency [1] 1.9 nM | Potency [4] 1.1 nM | Potency (CRL-7250) 4.7 nM | Potency (HEK293) 0.4 nM | Potency (NIH3T3) 1.2 nM | Potency (Es-2) 8.3 nM | Potency (Tov-21-G) 5.2 nM | Potency (Tov112D) 4.1 nM
